Source: PubChem BioAssay AID1159580 (chemical genetic matrix, 2015)
Where “and” joins values, the source holds several entries; their conditions need not be identical. Identical values can stand only once. Hit rate of the full screen: of about 5,500 compounds, about 2,000 (36%) were called active. Roughly 18% stayed inconclusive and do not appear here. Rule as the data show it: active = normalized growth mostly below about 0.91 (no sharp cut-off); inconclusive = no clear call, values can overlap the other calls; inactive = mostly above about 0.92. The list shows a part of the results.

Assay: chemical genetic growth profiling, strain panel (AID 1159580);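 also: tested at 20 µM; growth read once vehicle control cultures reached saturation at 30 °C; 1 = growth at the plate median or of vehicle wells; lower values mean less growth of the strain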
Settings: S. cerevisiae deletion strains, growth OD

Measured: normalized growth

CC(C)[N+](C)(CCC(C(N)=O)(c1ccccc1)c1ccccc1)C(C)C
inactive: locus YAL013W, strain DEP1, hits give low values 1.01 | locus YAL021C, strain ccr4, hits give low values 0.997 | locus YAL026C, strain drs2, hits give low values 0.999 | locus YAL030W, strain snc1, hits give low values 0.993 | locus YBL061C, strain skt5, hits give low values 0.992 | locus YBR009C, strain hhf1, hits give low values 0.994 | locus YBR021W, strain FUR4, hits give low values 1 | locus YBR023C, strain chs3, hits give low values 0.979 | locus YBR171W, strain sec66, hits give low values 0.987 | locus YBR229C, strain ROT2, hits give low values 1.01 | locus YBR231C, strain swc5, hits give low values 0.991 | locus YBR279W, strain paf1, hits give low values 0.97 | locus YCL011C, strain gbp2, hits give low values 0.966 | locus YCL016C, strain dcc1, hits give low values 0.953 | locus YCL029C, strain bik1, hits give low values 1 | locus YCL061C, strain MRC1, hits give low values 0.97 | locus YCL069W, strain vba3, hits give low values 0.993 | locus YCR088W, strain abp1, hits give low values 0.986 | locus YDL005C, strain med2, hits give low values 0.996 | locus YDL035C, strain GPR1, hits give low values 1.01 | locus YDL040C, strain nat1, hits give low values 0.996 | locus YDL074C, strain BRE1, hits give low values 1.01 | locus YDL101C, strain DUN1, hits give low values 1.01 | locus YDL185W, strain tfp1, hits give low values 0.996 | locus YDL192W, strain arf1, hits give low values 1 | locus YDR001C, strain nth1, hits give low values 0.987 | locus YDR069C, strain doa4, hits give low values 1 | locus YDR101C, strain arx1, hits give low values 0.999 | locus YDR137W, strain rgp1, hits give low values 0.987 | locus YDR150W, strain NUM1, hits give low values 1.01 | locus YDR159W, strain sac3, hits give low values 0.997 | locus YDR162C, strain NBP2, hits give low values 1 | locus YDR195W, strain ref2 1.02 | locus YDR297W, strain sur2, hits give low values 0.991 | locus YDR318W, strain mcm21, hits give low values 0.999 | locus YDR334W, strain swr1, hits give low values 0.981 | locus YDR335W, strain msn5, hits give low values 0.99 | locus YDR388W, hits give low values 1 | locus YDR392W, strain spt3, hits give low values 0.9 | locus YDR502C, strain sam2, hits give low values 0.986 | locus YEL003W, strain gim4, hits give low values 1.01 | locus YEL037C, strain rad23, hits give low values 0.987 | locus YEL061C, strain CIN8 (second series), hits give low values 0.988 | locus YEL061C, strain CIN8, hits give low values 0.999 | locus YER015W, strain faa2, hits give low values 0.995 | locus YER016W, strain bim1, hits give low values 0.998 | locus YER110C, hits give low values 1 | locus YER111C, strain swi4, hits give low values 0.981 | locus YER155C, strain BEM2 (second series), hits give low values 1 | locus YER155C, strain BEM2, hits give low values 1.02 | locus YER167W, strain BCK2, hits give low values 0.999 | locus YFR010W, strain ubp6, hits give low values 0.986 | locus YGL078C, strain dbp3, hits give low values 0.996 | locus YGL086W, strain mad1, hits give low values 1 | locus YGL167C, strain pmr1, hits give low values 0.989 | locus YGL173C, strain kem1, hits give low values 0.998 | locus YGL227W, strain vid30, hits give low values 0.98 | locus YGL240W, strain doc1, hits give low values 1 | locus YGL248W, strain PDE1, hits give low values 1 | locus YGL253W, strain hxk2, hits give low values 0.983 | locus YGR135W, strain pre9, hits give low values 0.978 | locus YGR252W, strain gcn5, hits give low values 0.896 | locus YHR013C, strain ard1, hits give low values 0.961 | locus YHR027C, strain rpn1, hits give low values 0.997 | locus YHR030C, strain SLT2, hits give low values 0.998 and 1 | locus YHR079C, strain IRE1 (second series), hits give low values 0.998 | locus YHR079C, strain IRE1, hits give low values 0.994 | locus YHR094C, strain hxt1, hits give low values 0.995 | locus YHR129C, strain ARP1, hits give low values 1.01 | locus YHR142W, strain chs7, hits give low values 0.939 | locus YHR200W, strain rpn10, hits give low values 1 | locus YIL066C, strain RNR3, hits give low values 1.01 | locus YIL073C, strain SPO22, hits give low values 0.988 | locus YIL125W, strain kgd1, hits give low values 0.993 | locus YIR030C, strain dcg1, hits give low values 1.02 | locus YJL092W, strain hpr5, hits give low values 0.986 | locus YJL095W, strain BCK1 (second series), hits give low values 0.988 | locus YJL095W, strain BCK1, hits give low values 1.01 | locus YJL115W, strain asf1, hits give low values 0.993 | locus YJL129C, strain trk1, hits give low values 0.991 | locus YJL134W, strain LCB3, hits give low values 1.02 | locus YJL154C, strain vps35, hits give low values 1 | locus YJL164C, strain tpk1, hits give low values 0.987 | locus YJL166W, strain qcr8, hits give low values 0.972 | locus YJL168C, strain set2, hits give low values 0.99 | locus YJL187C, strain SWE1 (second series), hits give low values 1.01 | locus YJL187C, strain SWE1, hits give low values 1 | locus YJR043C, strain POL32, hits give low values 1.01 | locus YJR066W, strain TOR1, hits give low values 0.943 | locus YKL009W, strain mrt4, hits give low values 1 | locus YKL068W, hits give low values 0.998 | locus YKL085W, strain MDH1 (second series), hits give low values 0.995 | locus YKL085W, strain MDH1, hits give low values 0.995 | locus YKL160W, strain elf1, hits give low values 0.961 | locus YKL190W, strain CNB1, hits give low values 0.98 | locus YKR001C, strain vps1, hits give low values 0.997 | locus YKR026C, strain gcn3, hits give low values 0.998 | locus YKR091W, strain srl3, hits give low values 0.992 | locus YLL001W, strain dnm1, hits give low values 0.96 | locus YLL026W, hits give low values 0.99 | locus YLL041C, strain sdh2, hits give low values 0.995 | locus YLR027C, strain aat2, hits give low values 0.994 | locus YLR039C, strain RIC1, hits give low values 1.07 | locus YLR058C, strain SHM2, hits give low values 1.01 | locus YLR102C, strain apc9, hits give low values 0.999 | locus YLR113W, strain HOG1, hits give low values 1.04 | locus YLR221C, strain rsa3, hits give low values 0.972 | locus YLR258W, strain gsy2, hits give low values 0.98 | locus YLR262C, strain YPT6 (second series), hits give low values 1 | locus YLR262C, strain YPT6, hits give low values 1.03 | locus YLR268W, strain sec22, hits give low values 0.987 | locus YLR320W, strain mms22, hits give low values 0.971 | locus YLR330W, strain CHS5, hits give low values 1.01 | locus YLR342W, strain FKS1 (second series), hits give low values 1.02 | locus YLR342W, strain FKS1, hits give low values 0.994 | locus YLR357W, strain rsc2, hits give low values 0.971 | locus YLR370C, strain arc18, hits give low values 0.975 | locus YLR371W, strain rom2, hits give low values 0.981 | locus YLR384C, strain iki3, hits give low values 0.991 | locus YLR418C, strain cdc73, hits give low values 0.923 | locus YML016C, strain PPZ1, hits give low values 1.01 | locus YML032C, strain rad52, hits give low values 0.993 | locus YML120C, strain ndi1, hits give low values 0.946 | locus YML124C, strain tub3, hits give low values 0.993 | locus YMR058W, strain fet3, hits give low values 0.998 | locus YMR078C, strain ctf18, hits give low values 1 | locus YMR125W, strain sto1, hits give low values 0.978 | locus YMR129W, hits give low values 0.996 | locus YMR205C, strain PFK2, hits give low values 0.974 | locus YMR223W, strain ubp8, hits give low values 0.987 | locus YMR231W, strain pep5, hits give low values 1 | locus YMR307W, strain GAS1, hits give low values 0.9 | locus YNL067W, strain RPL9B, hits give low values 0.997 | locus YNL071W, strain lat1, hits give low values 0.983 | locus YNL128W, strain TEP1, hits give low values 1.01 | locus YNL153C, strain GIM3, hits give low values 1.01 | locus YNL183C, strain NPR1, hits give low values 0.964 | locus YNL209W, strain ssb2, hits give low values 0.986 | locus YNL233W, strain BNI4, hits give low values 1.01 | locus YNL248C, strain rpa49, hits give low values 0.992 | locus YNL250W, strain rad50, hits give low values 0.987 | locus YNL271C, strain bni1, hits give low values 1 | locus YNL298W, strain CLA4, hits give low values 1 | locus YNL307C, strain MCK1, hits give low values 0.988 | locus YNL322C, strain KRE1 (second series), hits give low values 0.966 | locus YNR049C, strain mso1, hits give low values 0.995 | locus YNR052C, strain pop2, hits give low values 0.995 | locus YOL012C, strain htz1 0.833 | locus YOL147C, strain pex11, hits give low values 1 | locus YOR001W, strain rrp6, hits give low values 1.03 | locus YOR061W, strain CKA2, hits give low values 1.01 | locus YOR069W, strain VPS5, hits give low values 1.01 | locus YOR070C, strain gyp1, hits give low values 1 | locus YOR080W, strain dia2, hits give low values 1 | locus YOR083W, strain WHI5, hits give low values 0.963 | locus YOR106W, strain vam3, hits give low values 0.976 | locus YOR136W, strain idh2, hits give low values 0.985 | locus YOR144C, strain elg1, hits give low values 1 | locus YOR184W, strain ser1, hits give low values 0.979 | locus YOR231W, strain MKK1, hits give low values 0.972 | locus YOR265W, strain rbl2, hits give low values 0.994 | locus YOR270C, strain vph1, hits give low values 0.984 | locus YOR290C, strain snf2, hits give low values 0.923 | locus YOR316C, strain cot1, hits give low values 1.01 | locus YPL051W, strain arl3, hits give low values 0.998 | locus YPL055C, strain LGE1, hits give low values 0.991 | locus YPL078C, strain atp4, hits give low values 0.974 | locus YPL106C, strain sse1, hits give low values 0.961 | locus YPL240C, strain hsp82, hits give low values 1 | locus YPL256C, strain CLN2, hits give low values 1 | locus YPR119W, strain clb2, hits give low values 0.991 | locus YPR141C, strain kar3, hits give low values 0.993 | locus YPR163C, strain tif3, hits give low values 0.998 | locus YPR167C, strain met16, hits give low values 0.979 | strain wtn01, hits give low values 0.98
